The structures appear in SMILES notation. This is part of a sample that, as a whole, favours compounds with a hit. Of some 83,000 tested, about 20% had one in any assay.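 Method: cells in 96-well plates; compound added at one concentration; 48 h incubation; percent growth measured; values under 10 scored active.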 Activity calls are given as the source filed them.

One assay has as its system MDA-MB-231 breast. Kind of assay: NCI-60 one-dose screen, 48 h (100 = growth as untreated, 0 = no growth, -100 = all killed). The settings on record: 10 µM.
Take `O=S(=O)(NCCCNc1nccc(-c2c(-c3ccc(F)cc3)nc3sccn23)n1)c1ccc2ccccc2c1`: the growth is 34.9% (inactive).
The same measure, in the same setting: next, `O=C(Nc1cccc(-n2cc(-c3ccncc3)c(-c3ccc(O)c(Cl)c3)n2)c1)c1ccc(Cl)c(Cl)c1`: -19.9% (active).
Consider `Cc1ccc(C)c(C(O)(c2cc(C)ccc2C)C2(O)CCCCC2)c1`, for which the growth is 96.9% (inactive).
The same measure, in the same setting: next, `O=C(/C=C/c1cc2ccccc2[nH]c1=O)c1ccc2c(c1)OCO2`: 94% (inactive); `O=C(Nc1cccc(-n2cc(-c3ccncc3)c(-c3ccc(O)c(Cl)c3)n2)c1)Nc1ccc(Cl)c(Cl)c1`: -44.9% (active).
The same measure, in the same setting: next, `O=C(Nc1ccc(OS(=O)(=O)c2ccccc2)cc1)C12CC3CC(CC(C3)C1)C2`: 19.9% (inactive); `COc1ccc(-c2nn(-c3cccc(NC(=O)Nc4ccc(Cl)c(C(F)(F)F)c4)c3)cc2-c2ccncc2)cc1Cl`: 0.455% (active); `COc1ccc(-c2nn(-c3cccc(NC(=O)c4ccc(Cl)c(Cl)c4)c3)cc2-c2ccncc2)cc1Cl`: 78% (inactive).
The same measure, in the same setting: next, `CCOC(=O)CCC(NC(=O)c1ccc(N)cc1)C(=O)OCC` (stereo not drawn): 126% (inactive); `O=C(Nc1ccccc1)Nc1cccc(-n2cc(-c3ccncc3)c(-c3ccc(O)c(Cl)c3)n2)c1`: 15.6% (inactive); `O=S(=O)(NCCNc1nccc(-c2c(-c3ccc(F)cc3)nc3sccn23)n1)c1ccc2ccccc2c1`: 98.3% (inactive).
Regarding `O=C(Nc1cccc(-n2cc(-c3ccncc3)c(-c3ccc(O)c(Cl)c3)n2)c1)c1cc(C(F)(F)F)cc(C(F)(F)F)c1`, the growth is -45% (active).
`O=C(N/N=C/c1cc2ccccc2c2ccccc12)c1cc(O)c(O)c(O)c1`: the growth was 68.4% (inactive).
Still for that read-out and setting: next, `COc1ccc(-c2nn(-c3cccc(NC(=O)c4cc(C(F)(F)F)cc(C(F)(F)F)c4)c3)cc2-c2ccncc2)cc1Cl`: 74% (inactive); `O=S(=O)(NCCCNc1nccc(-c2c(-c3ccc(F)cc3)nc3sccn23)n1)c1ccc(F)cc1`: 73.3% (inactive).
Same read-out and setting: next, `COc1ccc(-c2nn(-c3cccc(NC(=O)c4ccc(N5CCOCC5)c(C(F)(F)F)c4)c3)cc2-c2ccncc2)cc1Cl`: 66.4% (inactive); `CCCCCCN1CCN(Cc2ccc(N(CC)CC)cc2)C(=O)C1=O`: 44.4% (inactive); `COc1ccc(Oc2nc(NC3CCCC3)nc(Sc3ccc(OC)cc3)n2)cc1`: 50.1% (inactive).
Still for that read-out and setting: next, `COc1ccc(-c2nn(-c3cccc(NC(=O)Nc4cccc(C(F)(F)F)c4)c3)cc2-c2ccncc2)cc1Cl`: 1.25% (active).
With `COc1ccc(-c2nn(-c3cccc(NC(=O)Nc4ccccc4)c3)cc2-c2ccncc2)cc1Cl`, the growth was -9.47% (active).
For `CCOC(=O)c1ccoc1`, the growth is 128% (inactive).
On the same count and under the same terms, next, `COc1ccc(/C=C/C(C)=N/OCC(=O)O)cc1`: 120% (inactive).
For the compound `CN(C)Cc1cn(-c2ncc(-c3ccc(C(F)(F)F)cc3)c(NC3CCCCCC3)n2)nn1`, the growth was 89.5% (inactive).
On the same count and under the same terms, next, `COc1cccc(C(=O)Nc2ccc(CN3CCc4nc5cc(OC)c(OC)cc5cc43)cc2)c1`: 48% (inactive); `O=[N+]([O-])c1cccc(-c2ncc(-c3ccc(Cl)cc3Cl)[nH]2)c1`: 67.7% (inactive); `CCN(CC)CCSCCN(CC)CC`: 118% (inactive).
As to `COc1ccc([N+](=O)[O-])c(C(=O)O)c1`, the growth was 121% (inactive).
For the compound `CNc1ncc(-c2ccc(C(F)(F)F)cc2)c(NC2CCCCCC2)n1`, the growth is 92.8% (inactive).
As to `CN(C)c1ccc(/C=C/C=N/NC(=O)c2cc(O)c(O)c(O)c2)cc1`, the growth was 85.4% (inactive).
On the same count and under the same terms, next, `O=C(Nc1cccc(-n2cc(-c3ccncc3)c(-c3ccc(O)c(Cl)c3)n2)c1)c1ccc(N2CCOCC2)c(C(F)(F)F)c1`: -30.5% (active); `Cc1ccc(CC#N)cc1C`: 97.2% (inactive).
Same read-out and setting: next, `O=c1oc2cc(OS(=O)(=O)c3ccccc3)ccc2c2c1CCCCC2`: 68.4% (inactive); `CCOC(=O)C(NC(=O)C(Cl)Cl)C(O)c1ccccc1` (stereo not drawn): 98.3% (inactive); `C/C(N)=C(\C#N)C(=O)c1ccccc1`: 121% (inactive).
On the same count and under the same terms, next, `Nc1ncnc2[nH]c(=O)[nH]c12`: 91.4% (inactive); `COc1ccc(-c2nn(-c3cccc(NC(=O)c4cccc(C(F)(F)F)c4)c3)cc2-c2ccncc2)cc1Cl`: 9.03% (active); `O=C1CC[C@@H]2CCCC[C@@H]2C1`: 96% (inactive).
Regarding `Cc1ccc(S(=O)(=O)OCCN(CCOS(=O)(=O)c2ccc(C)cc2)c2c[nH]c(=O)[nH]c2=O)cc1`, the growth was 109% (inactive).
Still for that read-out and setting: next, `FC(F)(F)c1ccc(-c2cnc(-n3cc(COCCN4CCCCC4)nn3)nc2NC2CCCCCC2)cc1`: 11.1% (inactive).

In a further assay the test system is RXF 393 renal. Described as above. The settings on record: 10 µM.
Consider `O=S(=O)(NCCCNc1nccc(-c2c(-c3ccc(F)cc3)nc3sccn23)n1)c1ccc2ccccc2c1`, for which the growth is 66.7% (inactive).
For `O=C(Nc1cccc(-n2cc(-c3ccncc3)c(-c3ccc(O)c(Cl)c3)n2)c1)c1ccc(Cl)c(Cl)c1`, the growth is 16% (inactive).
As for `Cc1ccc(C)c(C(O)(c2cc(C)ccc2C)C2(O)CCCCC2)c1`, the growth was 91% (inactive).
On the same count and under the same terms, next, `O=C(/C=C/c1cc2ccccc2[nH]c1=O)c1ccc2c(c1)OCO2`: 112% (inactive).
Still for that read-out and setting: next, `O=C(Nc1cccc(-n2cc(-c3ccncc3)c(-c3ccc(O)c(Cl)c3)n2)c1)Nc1ccc(Cl)c(Cl)c1`: -26.2% (active); `O=C(Nc1ccc(OS(=O)(=O)c2ccccc2)cc1)C12CC3CC(CC(C3)C1)C2`: 26.8% (inactive).
Same read-out and setting: next, `COc1ccc(-c2nn(-c3cccc(NC(=O)Nc4ccc(Cl)c(C(F)(F)F)c4)c3)cc2-c2ccncc2)cc1Cl`: 19.3% (inactive).
For `COc1ccc(-c2nn(-c3cccc(NC(=O)c4ccc(Cl)c(Cl)c4)c3)cc2-c2ccncc2)cc1Cl`, the growth is 65.9% (inactive).
Regarding `CCOC(=O)CCC(NC(=O)c1ccc(N)cc1)C(=O)OCC` (stereo not drawn), the growth was 129% (inactive).
Take `O=C(Nc1ccccc1)Nc1cccc(-n2cc(-c3ccncc3)c(-c3ccc(O)c(Cl)c3)n2)c1`: the growth is 47% (inactive).
On the same count and under the same terms, next, `O=S(=O)(NCCNc1nccc(-c2c(-c3ccc(F)cc3)nc3sccn23)n1)c1ccc2ccccc2c1`: 91.3% (inactive); `O=C(Nc1cccc(-n2cc(-c3ccncc3)c(-c3ccc(O)c(Cl)c3)n2)c1)c1cc(C(F)(F)F)cc(C(F)(F)F)c1`: 33.5% (inactive).
Take `O=C(N/N=C/c1cc2ccccc2c2ccccc12)c1cc(O)c(O)c(O)c1`: the growth was 75% (inactive).
Consider `COc1ccc(-c2nn(-c3cccc(NC(=O)c4cc(C(F)(F)F)cc(C(F)(F)F)c4)c3)cc2-c2ccncc2)cc1Cl`, for which the growth was 62.8% (inactive).
`O=S(=O)(NCCCNc1nccc(-c2c(-c3ccc(F)cc3)nc3sccn23)n1)c1ccc(F)cc1`: the growth was 57.9% (inactive).
The same measure, in the same setting: next, `COc1ccc(-c2nn(-c3cccc(NC(=O)c4ccc(N5CCOCC5)c(C(F)(F)F)c4)c3)cc2-c2ccncc2)cc1Cl`: 18.7% (inactive).
The same measure, in the same setting: next, `CCCCCCN1CCN(Cc2ccc(N(CC)CC)cc2)C(=O)C1=O`: 7.71% (active); `COc1ccc(Oc2nc(NC3CCCC3)nc(Sc3ccc(OC)cc3)n2)cc1`: 74.1% (inactive).
Consider `COc1ccc(-c2nn(-c3cccc(NC(=O)Nc4cccc(C(F)(F)F)c4)c3)cc2-c2ccncc2)cc1Cl`, for which the growth is 23.2% (inactive).
Take `COc1ccc(-c2nn(-c3cccc(NC(=O)Nc4ccccc4)c3)cc2-c2ccncc2)cc1Cl`: the growth was -59.3% (active).
Take `CCOC(=O)c1ccoc1`: the growth is 110% (inactive).
Still for that read-out and setting: next, `COc1ccc(/C=C/C(C)=N/OCC(=O)O)cc1`: 101% (inactive); `CN(C)Cc1cn(-c2ncc(-c3ccc(C(F)(F)F)cc3)c(NC3CCCCCC3)n2)nn1`: 93.6% (inactive); `COc1cccc(C(=O)Nc2ccc(CN3CCc4nc5cc(OC)c(OC)cc5cc43)cc2)c1`: 48.7% (inactive).
Same read-out and setting: next, `O=[N+]([O-])c1cccc(-c2ncc(-c3ccc(Cl)cc3Cl)[nH]2)c1`: 95% (inactive); `CCN(CC)CCSCCN(CC)CC`: 104% (inactive).
On the same count and under the same terms, next, `COc1ccc([N+](=O)[O-])c(C(=O)O)c1`: 98.3% (inactive).
As for `CNc1ncc(-c2ccc(C(F)(F)F)cc2)c(NC2CCCCCC2)n1`, the growth was 80.6% (inactive).
Turning to `CN(C)c1ccc(/C=C/C=N/NC(=O)c2cc(O)c(O)c(O)c2)cc1`, the growth is 99.4% (inactive).
Turning to `O=C(Nc1cccc(-n2cc(-c3ccncc3)c(-c3ccc(O)c(Cl)c3)n2)c1)c1ccc(N2CCOCC2)c(C(F)(F)F)c1`, the growth is -8.59% (active).
As to `Cc1ccc(CC#N)cc1C`, the growth was 83.2% (inactive).
Still for that read-out and setting: next, `O=c1oc2cc(OS(=O)(=O)c3ccccc3)ccc2c2c1CCCCC2`: 64% (inactive).
On the same count and under the same terms, next, `CCOC(=O)C(NC(=O)C(Cl)Cl)C(O)c1ccccc1` (stereo not drawn): 78.7% (inactive).
Still for that read-out and setting: next, `C/C(N)=C(\C#N)C(=O)c1ccccc1`: 97.5% (inactive); `Nc1ncnc2[nH]c(=O)[nH]c12`: 22.1% (inactive); `COc1ccc(-c2nn(-c3cccc(NC(=O)c4cccc(C(F)(F)F)c4)c3)cc2-c2ccncc2)cc1Cl`: 19.4% (inactive).
For `O=C1CC[C@@H]2CCCC[C@@H]2C1`, the growth is 130% (inactive).
Take `Cc1ccc(S(=O)(=O)OCCN(CCOS(=O)(=O)c2ccc(C)cc2)c2c[nH]c(=O)[nH]c2=O)cc1`: the growth is 106% (inactive).
Still for that read-out and setting: next, `FC(F)(F)c1ccc(-c2cnc(-n3cc(COCCN4CCCCC4)nn3)nc2NC2CCCCCC2)cc1`: -3.46% (active).
